The values that follow come from PMC9574860, “Chemical Toolkit for PARK7: Potent, Selective, and High-Throughput” (Journal of Medicinal Chemistry, 2022).

Among all 7,900 compounds or so, about 400 (5.1%) showed an effect of 50% or more. The sample holds strong results, similar compounds and a random draw of the others, so the mix is not that of the screen.

This experiment deals with Parkinson's disease protein 7 (PARK7/DJ1) (human, UniProt Q99497). In words: primary screen, percent inhibition; read as competition with a fluorescent probe by fluorescence polarization; higher = more effect of the substance. The following applies: 100 µM. The procedure, abridged: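 Covalent fragments at 100 μM final were incubated 2 h with 0.2 μM PARK7, then 20 nM probe JYQ-107 added for a further 2 h. Fluorescence polarization read at 480/520 nm; relative FP loss versus reference controls gave remaining enzyme activity.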
Sequence of Parkinson's disease protein 7 (PARK7/DJ1) (Q99497 whole entry, looked up, the tested form may be a part): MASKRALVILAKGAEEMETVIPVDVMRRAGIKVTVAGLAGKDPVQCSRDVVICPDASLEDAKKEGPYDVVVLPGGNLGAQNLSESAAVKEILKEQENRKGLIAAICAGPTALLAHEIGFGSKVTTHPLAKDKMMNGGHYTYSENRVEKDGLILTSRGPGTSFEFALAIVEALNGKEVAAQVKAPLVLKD
As to `Cc1cccc(OCC(=O)Nc2ccc(S(=O)(=O)F)cc2)c1`, the Inhibition % stood at 9.17%.
Take `O=S(=O)(F)c1ccc(C(F)(F)F)nn1`: the Inhibition % is recorded as 8.52%.
In the case of `Cc1cc(C=C(C#N)C(N)=O)c(C)n1Cc1ccco1`, the Inhibition % is 7.44%.
`N#Cc1ccc(N2CCc3sccc3C2)cn1`: the Inhibition % amounted to 27.1%.
Regarding `Cn1cc(NC(=O)CN2CCSC2=O)cn1`, the Inhibition % was 71.6%.
For the compound `O=C(CCl)N(C1CCCC1)C1CCS(=O)(=O)C1` (centres unmarked), the Inhibition % was 7.16%.
Take `CC(C)c1ccc(C(C)NC(=O)CCl)cc1` (centres unmarked): the Inhibition % was found to be 6.77%.
Consider `O=C(CCl)N1CCC(C(=O)N2CCCCCC2)CC1`, for which the Inhibition % is given as 15.1%.
Turning to `N#Cc1nc(-c2ccc(Cl)cc2Cl)oc1N`, the Inhibition % is listed as -2.51%.
Under `O=C(CCl)Nc1ccc(Br)cc1` stands 70.1%; under `O=C(O)c1ccc2c(=O)[nH]c(S)nc2c1`, 11.3%.
For `O=C(CCl)Nc1ccc(Cl)c(F)c1`, the Inhibition % worked out at 36.8%.
As for `CNC(=O)c1cc(C(=O)CCl)cn1C`, the figure is 5.61%.
As to `COC(=O)C1CC(S(=O)(=O)F)CN1C(=O)C1CC1C` (centres unmarked), the Inhibition % is listed as 13.7%.
With `COC(=O)c1cccc(S(=O)(=O)F)n1`, the Inhibition % is given as 7.02%.
As for `Cc1ccc(C=CS(=O)(=O)Nc2cc(C)nn2C)cc1`, the Inhibition % came out at 20%.
As for `O=C(O)c1cccc(S(=O)(=O)F)c1`, the figure is 95.1%; as for `O=C(CCl)N1CCc2cc([N+](=O)[O-])ccc21`, 5.06%.
Under `C=CC(=O)N1CCC(OC)C(C)C1` (centres unmarked) stands 4.37%; under `Cc1csc2ccc(B(O)O)cc12`, 5.69%.
On to `COc1cccc(CN(C)C(=O)CCl)c1OC`, for which the Inhibition % was determined as 74.5%.
On to `C=CC(=O)N1CC(C)OC(C(F)(F)F)C1` (centres unmarked), for which the Inhibition % is recorded as 14.7%.
As for `N#Cc1ccc(NS(=O)(=O)C=Cc2ccccc2)cc1`, the figure is 10.5%; as for `O=S(=O)(C=Cc1ccccc1)Nc1ccc(F)c(F)c1`, 1.18%; as for `C=CC(=O)NCc1ccc(CN2CCCCCC2)cc1`, 13.2%.
Under `O=S(=O)(F)c1ccc2ccccc2n1` stands 69.3%; under `O=C(C1CCOCC1)N1CCCC(CS(=O)(=O)F)C1` (centres unmarked), 55.9%.
Turning to `C=CC(=O)N1CCN(C(=O)OCC(C)C)CC1`, the Inhibition % was determined as 11.5%.
As for `C=CC(=O)N1CCN(c2ccccc2F)CC1`, the Inhibition % came to 7.53%.
For the compound `O=C(CCl)Nc1ccc(Cl)c(Cl)c1`, the Inhibition % was determined as 63%.
Under `CC(C)(C)Nc1cc(F)c(S(=O)(=O)F)cc1N` stands 7.67%; under `COCc1cccnc1C#N`, 2.34%; under `CCN1CCN(c2oc(C3CC3)nc2C#N)CC1`, 1.62%.
As for `C=CC(=O)NCc1cc2n(n1)CCC2`, the figure is 10.7%; as for `O=C(CCl)c1cscn1`, 101%; as for `OB(O)C1=CCN(Cc2cc3n(n2)CCC3)CC1`, 33.1%.
With `O=C(CCl)Nc1ccc2[nH]c(=O)[nH]c2c1`, the Inhibition % was found to be 34.3%.
In the case of `Cc1nc(-c2ccco2)nc(S)c1C(=O)O`, the Inhibition % worked out at 1.46%.
`O=C(NCCCS(=O)(=O)F)OCc1ccccc1`: the Inhibition % is recorded as 95.8%.
As for `Cc1nn(C)c(Cl)c1C=CC(=O)N1CCC(CN)CC1.Cl`, the Inhibition % is on record as 15.7%.
For the compound `C=CC(=O)N1CCCN(Cc2nccn2C)CC1`, the Inhibition % was 10.6%.
Consider `COc1ccc(C)cc1S(=O)(=O)Oc1ccccn1`, for which the Inhibition % turned out to be 17%.
As to `O=c1onc(-c2ccccc2)n1Cc1ccncc1`, the Inhibition % was determined as 1.3%.
Under `Cl.O=C(CCl)Nc1ncc[nH]1` stands 1.78%.
For the compound `O=S(=O)(F)Cc1ccccc1`, the Inhibition % was determined as 8.98%.
As for `O=C(Cn1nc(-c2ccccc2)oc1=O)N1CCSCC1`, the Inhibition % was 5.67%.
Under `NC(=O)c1c(NC(=O)CCl)sc2c1CCC2` stands 38.6%.
Turning to `N#CC(=Cc1ccccc1)C(=O)Nc1nncs1`, the Inhibition % is given as 3.58%.
With `O=C(O)c1csc(NS(=O)(=O)C=Cc2ccccc2)c1`, the Inhibition % is given as 62.5%.
`O=c1[nH]c(=O)n(CCC2OCCO2)cc1Cl`: the Inhibition % was 5.36%.
Under `O=C(CCl)Nc1cccc(S(=O)(=O)N2CCOCC2)c1` stands 8.1%; under `COC(=O)c1ccc(C)c(NC(=O)CCl)c1`, 3.25%; under `Cc1ccc(NC(=O)CCl)cc1S(N)(=O)=O`, 17.6%.
As for `CCC(=O)Nc1ccc(C(=O)CCl)cc1`, the Inhibition % is given as 4.09%.
With `O=C(CCl)Nc1ccccc1C(F)(F)F`, the Inhibition % was 11.7%.
Under `O=c1c2ccccc2ccn1CCS(=O)(=O)F` stands 95.1%; under `N#Cc1[nH]c2ccccc2c1N`, 72.9%.
As to `Cc1cc(C)nc(S)n1`, the Inhibition % is on record as 17.2%.
As for `CC(C)Cn1c(S)nc2ncccc2c1=O`, the figure is 6.75%; as for `COc1cc(C=C(C#N)C(N)=O)ccc1OC(C)C`, 4.85%.
For `CC(=O)Nc1ccc(NC(=O)CCl)cc1`, the Inhibition % amounted to 4.19%.
For the compound `CN(C(=O)CCl)C1CCS(=O)(=O)C1` (centres unmarked), the Inhibition % is 8.14%.
As for `Nc1ncnc2c1ncn2CCCCl`, the figure is 2.3%; as for `CC(=O)NCc1ccc(C(=O)CCl)s1`, 91.1%.
Turning to `N#Cc1cc(N)c2ccccc2n1`, the Inhibition % was 10.9%.
As to `N#Cc1ccc(N2CCCC(N3CCCCCC3)C2)cn1` (centres unmarked), the Inhibition % is recorded as 5.26%.
As for `Cl.N[C@@H]1CC[C@H](CS(=O)(=O)F)C1` (racemic), the figure is 22.9%; as for `CN(Cc1cccnc1)C(=O)n1ccnc1`, 10.8%.
Under `C=C(C(=O)O)c1ccccc1F` stands 3.02%; under `O=C(NCc1ccc(Cl)cc1)n1ccnc1`, -1.68%.
For `COc1ccc(CS(=O)(=O)F)cc1[N+](=O)[O-]`, the Inhibition % was 18.4%.
Under `O=C(O)c1cccc(NS(=O)(=O)C=Cc2ccccc2)c1` stands -0.0382%; under `Cc1ccc(C=CS(=O)(=O)Nc2ccnn2C(C)C)cc1`, 13%; under `COC(=O)c1ccc(NC(=O)CCl)cc1`, 60.9%.
As for `Cc1cscc1NS(=O)(=O)c1cccc(S(=O)(=O)F)c1`, the Inhibition % turned out to be 98.1%.
Under `CC1CC1C(=O)N1CCCCC1CCS(=O)(=O)F` (centres unmarked) stands 57.7%; under `C=CC(=O)Nc1nsc(N2CCCC2)n1`, 16%; under `Sc1ccc(-c2ccco2)nn1`, 57.3%.
In the case of `C=CC(=O)N1CCC(C)(N2CCOCC2)CC1`, the Inhibition % was 10%.
As for `Cl.O=S(=O)(F)CC1CNCCO1` (centres unmarked), the figure is 11%; as for `C=CC(=O)Nc1ccc(C)cn1`, 0.151%.
With `Cc1ccc(NC(=O)CCl)cc1C`, the Inhibition % was found to be 34.8%.
For `CC1(C)OB(c2cccc3occc23)OC1(C)C`, the Inhibition % was 10.2%.
`C=CC(=O)N1Cc2cc(F)c(F)cc2C1`: the Inhibition % came to 2.84%.
As for `Cc1ccc(NC(=O)CN2CCSC2=O)cc1C`, the Inhibition % stood at 1.36%.
As to `C=CC(=O)Nc1ccc2c(c1)CCCO2`, the Inhibition % amounted to 7.61%.
As to `O=c1[nH]nc(S)n2cccc12`, the Inhibition % worked out at 26.7%.
For the compound `NC(=O)c1coc(C(=O)CCl)c1`, the Inhibition % came to 96.3%.
Regarding `O=C(c1cccs1)N1CCC(CS(=O)(=O)F)C1` (centres unmarked), the Inhibition % worked out at 97.1%.
`O=C(CCl)c1ccc(O)cc1`: the Inhibition % worked out at 86.7%.
Under `NC(=O)c1cccnc1S` stands 4.97%; under `Cc1cc(C(=O)Nc2cccc(S(=O)(=O)F)c2)c(C(F)(F)F)o1`, 96.8%.
Turning to `O=C(CCl)c1cn(-c2ccc(F)cc2)nn1`, the Inhibition % is 5.02%.
In the case of `C=CC(=O)N1CCC2COCC2C1` (centres unmarked), the Inhibition % stood at 6.41%.
Regarding `Cl.O=S(=O)(F)CCNc1ccc(F)cc1`, the Inhibition % worked out at 36.8%.
`Cn1nccc1[C@@H]1OCC[C@H]1CN1CC=C(B(O)O)CC1`: the Inhibition % is given as 44.8%.
Turning to `Cc1nn(-c2ccccc2)c(C)c1CNC(=O)CCl`, the Inhibition % was determined as 13.2%.
`C=CC(=O)N1CCC(CNC(C)=O)CC1`: the Inhibition % is given as 25%.
Turning to `C#CC(=O)Nc1cc2ccccc2cc1C(=O)O`, the Inhibition % came to 29.8%.
In the case of `O=C(CCl)N1CCN(S(=O)(=O)c2ccccc2)CC1`, the Inhibition % is 8.48%.
Under `C=CS(=O)(=O)c1ccc(C#N)cn1` stands 1.18%.
Under `CCN(C(=O)CCl)c1ccc(F)cc1` stands 31.3%.
As for `N#Cc1cc(Cl)ccn1`, the figure is 52.6%; as for `C=CC(=O)Nc1cnn(C2CCOCC2)c1C`, 8.19%.
Take `FC(F)(F)c1cccc(C2CO2)c1` (centres unmarked): the Inhibition % turned out to be 2.09%.
As for `COc1ccc(NC(=O)CCl)cc1Cl`, the Inhibition % was found to be 28.1%.
Take `O=C1N(c2ccccc2)C(c2ccco2)C1(F)F` (centres unmarked): the Inhibition % is recorded as 3.32%.
Consider `C=CC(=O)N1CCCN(C(=O)c2ccco2)CC1`, for which the Inhibition % is recorded as 1.97%.
`CN(C)C(=O)c1ccc(CNC(=O)CCl)cc1`: the Inhibition % is 2.36%.
As for `C=CC(=O)N1CCCN(CC2CCCO2)CC1` (centres unmarked), the figure is 13.1%.
Under `Cc1cc(=O)oc2cc(OCC3CO3)ccc12` (centres unmarked) stands 7.44%; under `O=C(O)CC1OCCCO1`, -4.03%.
Under `CN(C)C(=O)c1cccc(NC(=O)CCl)c1` stands 12.2%; under `CCCc1cc(NC(=O)CCl)n(-c2ccccc2)n1`, 31.6%; under `O=C(CCl)NC(=O)Nc1ccc2c(c1)OCCO2`, 7.05%.
`C=CC(=O)N1CCCC(NC(C)=O)C1` (centres unmarked): the Inhibition % is reported as 8.6%.
Under `O=c1cnc2ccccc2n1CCS(=O)(=O)F` stands 13.8%.
Under `CCOc1ccncc1S(=O)(=O)Oc1cccc(F)c1` stands 58.4%; under `Nc1cc2ccccc2nc1S`, 52%.
Under `Clc1ccccc1COCC1CO1` (centres unmarked) stands 9.97%; under `COc1ccc(CN2CCN(C(=O)CCl)CC2)cc1.Cl`, 10.6%; under `CC(NC(=O)CCl)c1ccc(Cl)cc1` (centres unmarked), 6.77%.
Take `Cc1coc(B2OC(C)(C)C(C)(C)O2)c1`: the Inhibition % is reported as 4.69%.
Under `O=C(O)C(S)c1ccccc1` (centres unmarked) stands 89.9%; under `CC1CCc2ccccc2N1C(=O)CCl` (centres unmarked), 100%.
